Where “and” joins values, the source holds several entries; their conditions need not be identical. Equal values may be shown once. Inconclusive results are not listed. Calls of active or inactive are those of the source. Unless noted, the call rests on the fitted dose curve; in most records, active means well fitted curve in the direction sought with a large enough effect; inconclusive means small, poorly fitted or top-dose-only effect, or another doubt; inactive means no such curve, though single readings can be large; an effect the other way counts as inactive or inconclusive.

Experiment [1] in a line: Cell Viability - Hek293 (AID 427;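 active means compounds whose dose-response curve shows a full or clear partial loss of cell viability, called from curve shape rather than a numeric limit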;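 further: potency means the concentration at half of the fitted maximal effect; cells exposed to compound for 40 hours at 37 °C before reading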). Particulars: qHTS. Summed up: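 HEK293 cells in complete medium were exposed to compound for 40 hr at 37 °C, then cellular ATP was read by CellTiter-Glo luminescence. Data were normalized to DMSO (basal) and 100 uM tamoxifen (100% inhibition), and AC50 came from Hill fits.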
In general terms: Quantitative high-throughput screening tests each substance at several concentrations.

Experiment [2] can be described thus: Cell Viability - N2a (AID 540).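 Further: plate controls were DMSO alone for no effect and tamoxifen control for full effect; nearly all actives have a fitted effect of over 45% in size.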 Particulars: N2a mouse neuroblastoma cell viability; activity change, negative = cytotoxicity: at 92.2 µM (top of the series). Summed up: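 Cytotoxicity was scored as loss of cellular ATP in N2a cells, a mouse neuroblastoma line. Compounds are applied in a qHTS concentration series for 40 hr at 37 °C.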
Experiment [3] can be described thus: Cell Viability - H-4-II-E (AID 543). Further: on the % scale 0 is the no-effect control and ±100 the full control effect; nearly all actives have a fitted effect of over 35% in size. Particulars: H-4-II-E rat hepatoma viability; series mostly up to 92.2 µM. Summed up:
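Cells seeded at 1500 per well and rested 5 hr; compounds added; 40 hr incubation at 37 °C; CellTiter-Glo added, 20 min at room temperature; luminescence read. Hill-equation fits gave AC50.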

A short description of experiment [4]: Cell Viability - SH-SY5Y (AID 544).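 Further: 0% = DMSO alone and -100% = 100 µM tamoxifen; nearly all actives have a fitted effect of over 55% in size.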 To be noted: SH-SY5Y neuroblastoma cell viability; viability change, negative = cytotoxic: at 92.2 µM (top of the series). Summed up: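 Cells were plated at 1500 per well and allowed 5 hr at 37 °C. Compounds were added across a concentration range and incubated 40 hr at 37 °C. CellTiter-Glo was added for 20 min at room temperature before luminescence reading.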

Experiment [5] is described as follows: Cell Viability - Renal Proximal Tubule (AID 545).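 Further: 0% = DMSO only and -100% = 100 µM tamoxifen; nearly all actives have a fitted effect of over 40% in size.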 To be noted: renal proximal tubule cells viability, primary cells of rat origin; activity change, negative = cytotoxicity: at 91.7 µM (top of the series). Summed up: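 Luminescent ATP signal (CellTiter-Glo) served as the viability read-out after 40 hr compound exposure of freshly isolated rat proximal tubule cells at 37 °C. Concentration-dependent ATP loss was fitted with the Hill equation to give AC50.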

Experiment [6] is described as follows: MultiTox-Fluor Cytotoxicity Assay - LYMP1-002 - Dead Cells (AID 960).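 Further: cells exposed to compound for 16 h at 37 °C; 0% = DMSO and 100% = tetraoctylammonium bromide; nearly all actives have a fitted effect of over 60% in size.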 To be noted: LYMP1-002 lymphoblastoid cells, dead-cell protease fluorescence; series mostly up to 46.1 µM. Summed up: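 Cells were plated, rested 5 hr, then treated with compound dilution series for 16 hr at 37 C. After adding substrate reagent and 60 min at room temperature, dead-cell protease fluorescence gave concentration-response curves fitted by the Hill equation.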

The nature of experiment [7]: Cell Viability - LYMP2-004 (AID 966).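 Further: plate controls were DMSO only for no effect and tetraoctylammonium bromide control for full effect; nearly all actives have a fitted effect of over 65% in size.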 Particulars: LYMP2-004 lymphoblastoid cell viability, qHTS; series mostly up to 92.2 µM. Summed up: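 qHTS cytotoxicity: human lymphoblastoid line, 24 hr compound treatment, 37 C, complete medium. Viability read as cellular ATP via luciferase luminescence; tetraoctylammonium bromide served as positive control.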
Experiment [8] is described as follows: Cell Viability - LYMP2-005 (AID 967).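 Further: cells exposed to compound for 24 h at 37 °C; plate controls were DMSO only for no effect and 92 µM tetraoctylammonium bromide control for full effect.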 Particulars: LYMP2-005 lymphoblastoid cell viability; series mostly up to 92.2 µM. Summed up: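 Acute cytotoxicity is scored as a concentration-dependent drop in intracellular ATP in human lymphoblastoid LYMP2-005 cells after 24 h compound treatment. ATP is quantified by luciferase luminescence, and AC50 is derived by Hill-equation modelling.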

The nature of experiment [9]: Cell Viability - LYMP2-009 (AID 968).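 Further: cells exposed to compound for 24 h at 37 °C; 0% = DMSO alone and the full-kill end = tetraoctylammonium bromide at 92 µM; nearly all actives have a fitted effect of over 55% in size.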 To be noted: LYMP2-009 lymphoblastoid cell viability; series mostly up to 92.2 µM.
A short description of experiment [10]: Cell Viability - LYMP2-015 (AID 971).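 Further: 0% = DMSO only and full effect = 92 µM tetraoctylammonium bromide; nearly all actives have a fitted effect of over 55% in size.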 Particulars: LYMP2-015 lymphoblastoid cell viability; series mostly up to 92.2 µM. Summed up: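 Cells are seeded at 2500 per well and incubated 5 hr at 37 C. Compounds are added across a concentration series for 24 hr at 37 C. CellTiter-Glo is added, and luminescence is read after 30 min at room temperature.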
Experiment [11] in a line: Cell Viability - LYMP2-017 (AID 972).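 Further: cells exposed to compound for 24 hours at 37 °C; on the % scale 0 is the no-effect control and ±100 the full control effect; nearly all actives have a fitted effect of over 55% in size.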 To be noted: LYMP2-017 lymphoblastoid cell viability; series mostly up to 92.2 µM. Summed up:
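Cytotoxicity is scored as a concentration-dependent drop in cellular ATP in a human lymphoblastoid line after 24 hr treatment at 37 C. Values are AC50s from Hill-equation modelling.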

Experiment [12] is described as follows: Cell Viability - LYMP2-006 (AID 978).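 Further: cells exposed to compound for 24 hours; on the % scale 0 is the no-effect control and ±100 the full control effect; nearly all actives have a fitted effect of over 60% in size.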 To be noted: LYMP2-006 lymphoblastoid cell viability, qHTS; series mostly up to 92.2 µM. Summed up:
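Cells are seeded at 2500 per well and rested 5 hr at 37 C. Compounds are added across a concentration series for 24 hr at 37 C, after which ATP is quantified by luciferase luminescence.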

Experiment [13] is described as follows: Cell Viability - LYMP2-010 (AID 981). To be noted: LYMP2-010 lymphoblastoid cell viability, qHTS; series mostly up to 92.2 µM. Summed up:
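Steps: seed 2500 LYMP2-010 cells per well; incubate 5 hr at 37 C; add compound; incubate 24 hr at 37 C; add CellTiter-Glo, wait 30 min at room temperature; read luminescence. Concentration-response fitted to Hill equation for AC50.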

Experiment [14] can be described thus: qHTS assay for small molecule agonists of retinoid X receptor alpha signaling (AID 588544; calls by dose curve). To be noted: HEK293T RXRa-UAS-bla, beta-lactamase reporter, 18 h; 530 nm emission.
In experiment [15] the target is Retinoic acid receptor RXR-alpha (Homo sapiens) (UniProt P19793). The experiment is described as above. To be noted: HEK293T RXRa-UAS-bla, beta-lactamase reporter, 18 h; series mostly up to 76.7 µM.
The target in experiment [16] is Thyroid hormone receptor beta (Homo sapiens) (UniProt P10828). Nature of the experiment: qHTS assay for small molecule agonists of thyroid hormone receptor beta signaling (AID 588545; calls by dose curve;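 further: 0% = DMSO only and 100% = 10 nM T3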). To be noted: TR-UAS-bla GripTite HEK 293, beta-lactamase ratio, agonist mode, 18 h; series mostly up to 76.7 µM. Summed up:
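Beta-lactamase reporter activity under TR response element control is measured in HEK 293 cells after 18 hrs compound exposure. Signal is ratiometric CCF4 fluorescence, 460/530 nm.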

Experiment [17] is described as follows: qHTS assay for small molecule agonists of the antioxidant response element (ARE) signaling pathway measured by Nrf2-dependant transcriptional activity (AID 720636; active means well fitted curve in the direction sought with a large enough effect in the repeat runs; an effect the other way counts as inactive or inconclusive;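 further: HepG2 cells with an ARE-driven luciferase reporter; % of control where 0% means no effect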). To be noted: ARE-luc HepG2, Nrf2 luciferase reporter, 16 h; series mostly up to 92.4 µM. Summed up:
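Nrf2-dependent transcription is measured in ARE-luc HepG2 cells: compound is applied for 16 hr at 37 C after a 6 hr attachment period, and luciferase activity is quantified by luminescence using ONE-Glo.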

For experiment [18], the target named is Nuclear receptor subfamily 1 group I member 2 (Rattus norvegicus) (UniProt Q9R1A7). Nature of the experiment: qHTS assay for small molecule activators of the rat pregnane X receptor (rPXR) signaling pathway (AID 651751; call rule not given here; further: 0% is about no effect). Particulars: rPXR reporter cells, luciferase (One-Glo), 24 h.
The nature of experiment [19]: qHTS assay for small molecule disruptors of the mitochondrial membrane potential - 1 hr assay (AID 651754; calls by dose curve; further: nearly all actives have a fitted effect of over 35% in size; further: potency means the concentration at half of the fitted maximal effect). To be noted: series mostly up to 92.2 µM. Summed up: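 Loss of mitochondrial potential shifts the cationic dye from red mitochondrial aggregates to green cytoplasmic monomers. Cells (HepG2) are treated with compound for 1 hr before a 30 min dye incubation at 37C.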

Experiment [20] can be described thus: qHTS assay for small molecule disruptors of the mitochondrial membrane potential - 5 hr assay (AID 651755; calls by dose curve; further: nearly all actives have a fitted effect of over 40% in size; further: potency means the concentration at half of the fitted maximal effect). To be noted: JC-1-type ratio dye; series mostly up to 92.2 µM. Summed up:
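Seed HepG2 overnight, add compound, incubate 5 hr at 37C and 5% CO2, stain 30 min with Mito-MPS, then measure monomer (490/535 nm) and aggregate (540/590 nm) fluorescence.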

Chain of Thyroid hormone receptor beta (Homo sapiens) (P10828 whole entry, looked up): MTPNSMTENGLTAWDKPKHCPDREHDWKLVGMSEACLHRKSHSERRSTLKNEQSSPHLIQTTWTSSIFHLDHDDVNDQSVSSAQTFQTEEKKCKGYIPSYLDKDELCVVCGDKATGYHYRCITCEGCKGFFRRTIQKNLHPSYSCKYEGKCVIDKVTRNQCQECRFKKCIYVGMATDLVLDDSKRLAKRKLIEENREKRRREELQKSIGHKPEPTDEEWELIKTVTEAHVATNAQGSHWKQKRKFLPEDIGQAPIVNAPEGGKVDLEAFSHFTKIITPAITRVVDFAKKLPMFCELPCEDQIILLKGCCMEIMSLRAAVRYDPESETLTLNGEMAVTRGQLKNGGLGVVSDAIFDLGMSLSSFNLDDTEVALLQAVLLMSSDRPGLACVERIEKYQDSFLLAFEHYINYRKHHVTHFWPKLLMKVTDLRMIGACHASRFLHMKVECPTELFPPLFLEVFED
Chain of Retinoic acid receptor RXR-alpha (Homo sapiens) (P19793 whole entry, looked up): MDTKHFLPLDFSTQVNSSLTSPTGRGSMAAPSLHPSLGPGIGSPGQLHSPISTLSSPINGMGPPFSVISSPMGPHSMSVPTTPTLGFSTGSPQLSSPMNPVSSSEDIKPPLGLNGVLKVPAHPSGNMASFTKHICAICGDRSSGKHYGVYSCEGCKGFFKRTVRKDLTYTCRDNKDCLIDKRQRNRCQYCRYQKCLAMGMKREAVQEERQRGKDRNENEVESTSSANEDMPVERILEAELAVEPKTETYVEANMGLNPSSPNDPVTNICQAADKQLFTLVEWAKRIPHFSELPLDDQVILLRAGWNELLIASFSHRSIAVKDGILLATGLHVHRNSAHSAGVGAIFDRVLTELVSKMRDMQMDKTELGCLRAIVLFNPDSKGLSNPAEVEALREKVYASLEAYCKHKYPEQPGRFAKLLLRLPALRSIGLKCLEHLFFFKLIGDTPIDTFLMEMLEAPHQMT
Chain of Nuclear receptor subfamily 1 group I member 2 (Rattus norvegicus) (Q9R1A7 whole entry, looked up): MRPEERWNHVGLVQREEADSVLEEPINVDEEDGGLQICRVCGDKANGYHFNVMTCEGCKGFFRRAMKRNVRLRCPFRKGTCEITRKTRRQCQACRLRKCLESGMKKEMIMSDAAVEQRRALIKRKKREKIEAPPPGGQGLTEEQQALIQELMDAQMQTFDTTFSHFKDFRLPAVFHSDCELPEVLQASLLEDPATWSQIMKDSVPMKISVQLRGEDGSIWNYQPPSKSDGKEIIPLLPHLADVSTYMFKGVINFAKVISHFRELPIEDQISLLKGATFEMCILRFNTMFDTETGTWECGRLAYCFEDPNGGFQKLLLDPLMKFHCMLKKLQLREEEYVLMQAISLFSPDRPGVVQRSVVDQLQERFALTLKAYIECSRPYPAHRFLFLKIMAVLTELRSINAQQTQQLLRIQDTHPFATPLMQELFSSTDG

In the case of `CC(C)COC(=O)COc1cc(Cl)c(Cl)cc1Cl`, in [1], the Potency is > 92 µM (inactive). Further, the activity change, negative = cytotoxicity in experiment [2] was 8.53% (inactive). Moreover, the Potency entry in experiment [3], in experiment [4], in experiment [5], in [6], in [7] and in experiment [8] was “inactive” throughout. For the same compound, the Potency entry in [9], in experiment [10], in [11], in experiment [12], in experiment [13] and in experiment [15] was “inactive” each time. For the same compound, the Potency entry in experiment [16] and in experiment [17] was “inactive” throughout. The max response in experiment [14] was -5.32%; in [18] it was -2.47% (inactive).
Regarding `CCCCNCC`, in experiment [1], the Potency is > 92 µM (inactive). In addition, the activity change, negative = cytotoxicity in experiment [2] was -1.46% (inactive). Also, the Potency entry in experiment [3], in experiment [4], in experiment [5], in [6], in [7] and in experiment [8] was “inactive” throughout. Further, the Potency entry in experiment [9], in experiment [10], in experiment [11], in [12], in experiment [13] and in [15] was “inactive” throughout. Further, the Potency result in experiment [19], in experiment [20] and in experiment [17] was “inactive” throughout. The max response was -3.36% in experiment [14] and 1.14% (inactive) in experiment [18].
Turning to `CC(=O)c1ccc(Cl)c(Cl)c1Cl`, the Potency in experiment [1] is > 92 µM (inactive). Further, the activity change, negative = cytotoxicity in experiment [2] was -12.1% (inactive). Moreover, the Potency entry in experiment [3], in experiment [4], in [5], in experiment [6], in experiment [7] and in experiment [8] was “inactive” each time. The Potency result in [9], in [10], in experiment [11], in [12], in [13] and in experiment [15] was “inactive” throughout. In addition, the Potency entry in experiment [19], in experiment [20] and in [17] was “inactive” throughout. For the same compound, the max response is -2.84% in experiment [14] and -2.86% (inactive) in experiment [18].
`Nc1cc([N+](=O)[O-])ccc1O`: the Potency is > 92 µM (inactive) in [1], 29.8 µM (active) in experiment [19] and 29.8 µM (active) in [20]. Also, the Potency entry in [3], in experiment [4], in experiment [5], in experiment [6], in [7] and in experiment [8] was “inactive” throughout. The Potency result in [9], in experiment [10], in experiment [11], in experiment [12], in [13] and in experiment [15] was “inactive” in each case. Moreover, the Potency entry in experiment [16] was “inactive”. The max response in experiment [14] was -3.91% and 2.48%; in [18], 5.65% (inactive) and 2.03% (inactive).
As to `CCCCC(CC)COC(=O)COc1ccc(Cl)cc1Cl` (configuration not stated), in experiment [1], the Potency was > 92 µM (inactive). Besides, the activity change, negative = cytotoxicity in experiment [2] was 1.51% (inactive). Also, the Potency result in experiment [3], in [4], in [5], in experiment [6], in [7] and in [9] was “inactive” throughout. Also, the Potency entry in experiment [10], in experiment [11], in [12], in [13], in experiment [15] and in [16] was “inactive” in each case. Moreover, the Potency entry in [19], in [20] and in experiment [17] was “inactive” throughout. The max response was 5.67% and -6.26% in experiment [14]; -0.582% (inactive) and 1.82% (inactive) in experiment [18].
Take `Oc1ccc2c(c1)OCO2`: in [1], the Potency was > 92 µM (inactive). The Potency result in [3], in experiment [4], in [5], in experiment [6], in experiment [7] and in experiment [8] was “inactive” in each case. Besides, the Potency result in experiment [9], in experiment [10], in [11], in [12], in experiment [13] and in experiment [15] was “inactive” throughout. For the same compound, the Potency entry in [16], in [19], in [20] and in experiment [17] was “inactive” in each case. The max response in [14] is -4.36%; in experiment [18], -0.719% (inactive).
Take `CCOC(=O)C1OC1c1ccccc1` (configuration not stated): in [1], the Potency was > 92 µM (inactive). Further, the activity change, negative = cytotoxicity in experiment [2] was 0.144% (inactive). Further, the Potency entry in experiment [3], in [4], in [5], in experiment [6], in [7] and in [8] was “inactive” each time. Moreover, the Potency result in [9], in experiment [10], in [11], in [12], in [13] and in experiment [15] was “inactive” throughout. In addition, the Potency entry in experiment [16], in [19], in experiment [20] and in experiment [17] was “inactive” in each case. For the same compound, the max response in experiment [14] is 2.55%; in [18], 9.31% (inactive).

The values are drawn from PubChem BioAssay (NCATS).
